This is an account of results in PubChem BioAssay (NCI).

A short description of test [1]: NCI Yeast Anticancer Drug Screen. Data for the rad50 strain (AID 155).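 Also: 0% = growth of vehicle-only cultures of the same strain.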 As to conditions: S. cerevisiae rad50 strain growth inhibition; at 50.0 µM; hits give high values. Put shortly: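 Yeast carrying a defined DNA repair defect were exposed to test compounds, and growth was compared with vehicle-treated controls to give percent inhibition.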
Test [2] is described as follows: NCI Yeast Anticancer Drug Screen. Data for the mec2-1 strain (AID 157). As to conditions: S. cerevisiae mec2-1 strain, at 50.0 µM, hits give high values. Put shortly: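 Each compound was tested on mec2-1 yeast, a strain altered in DNA damage repair or cell cycle control. Growth inhibition is reported relative to vehicle.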
Test [3] can be described thus: NCI Yeast Anticancer Drug Screen. Data for the sgs1 mgt1 strain (AID 161).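 Also: 0% = growth of cultures given vehicle only.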 As to conditions: S. cerevisiae sgs1 mgt1 strain, at 50.0 µM, hits give high values. The essentials: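 Inhibition of yeast growth, normalised to vehicle-treated controls, is reported for a strain bearing genetic alterations in DNA damage repair.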
Test [4] in a line: NCI Yeast Anticancer Drug Screen. Data for the cln2 rad14 strain (AID 165).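 Also: 0% = growth equal to vehicle treated cultures.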 As to conditions: S. cerevisiae cln2 rad14 strain, at 50.0 µM, hits give high values. The essentials:
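Test compounds were added to cln2 rad14 yeast cultures; inhibition of growth was then determined by comparison with vehicle treatment.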

The nature of test [5]: NCI Yeast Anticancer Drug Screen. Data for the bub3 strain (AID 167). As to conditions: S. cerevisiae bub3 mutant strain, at 50.0 µM, hits give high values. The essentials: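 Compounds were applied to a genetically altered yeast strain carrying a cell-cycle control defect. Growth inhibition was scored against vehicle-treated controls.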
A short description of test [6]: NCI Yeast Anticancer Drug Screen. Data for the mlh1 rad18 strain (AID 175). As to conditions: S. cerevisiae mlh1 rad18 strain growth inhibition; at 50.0 µM; hits give high values. The essentials: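 Inhibition values reflect reduced growth of mutant yeast versus vehicle-treated controls following compound exposure; the mutations affect DNA damage repair.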

This is part of a sample that, as a whole, favours compounds with a hit. Of some 79,000 tested, about 15% had one in any assay. Unmarked numbers belong to inactive results. Calls of active or inactive are those of the source. Rule as the data show it: active = growth inhibition above about 70%; inactive = the rest.

On to `Oc1c2c(c3cccc4cccc1c43)=Nc1ccccc1S2`, for which the growth inhibition in test [1] was 0.25%; in test [2], 3.2%; in test [3], 6.4%; in test [4] it was -23.6%; in test [5], 3.3%; in test [6] it was 7.1%.
Turning to `CC(=O)NC1C(SC(=O)NCCCl)OC(COC(C)=O)C(OC(C)=O)C1OC(C)=O` (stereo unspecified), the growth inhibition is -7.75% in test [1]; -8.6% in test [2]; -3.2% in test [3]; -16.8% in test [4]; -27.3% in test [5]; -4.3% in test [6].
For `COc1cc2c(cc1O)CN1Cc3c(ccc(OC)c3O)C2C1` (stereo unspecified), the growth inhibition was -16% in test [1]; -14.4% in test [2]; -1.8% in test [3]; -1.15% in test [4]; -11.5% in test [5]; 0.65% in test [6].
For `COc1cccc(C2OC(N)=C(O)C2=O)c1` (stereo unspecified), the growth inhibition is -10.8% in test [1]; 1.9% in test [2]; 3.6% in test [3]; -11.2% in test [4]; 2.45% in test [5]; 22.2% in test [6].
As to `CC(=O)Oc1ccccc1/C=C1/C=C(c2ccccc2)OC1=O`, the growth inhibition in test [1] is 6.4%; in test [2], -7.55%; in test [3], -0.55%; in test [4], -39.1%; in test [5], -16.8%; in test [6] it was 0.2%.
As for `Clc1ccccc1C(CI)c1ccccc1Cl`, the growth inhibition in test [1] was 25.6%; in test [2] it was 9.75%; in test [3], 15.2%; in test [4], 13.4%; in test [5], -1.2%; in test [6], 10.1%.
Regarding `CCC1(c2ccccc2)Nc2ccccc2C1=Nc1ccccc1` (stereo unspecified), the growth inhibition in test [1] was 20.1%; in test [2], 15.5%; in test [3] it was 20.2%; in test [4], 9.5%; in test [5], 11.7%; in test [6], 27.4%.
As to `CN(C)CCC(c1ccccc1)C(CO)c1ccccc1` (stereo unspecified), the growth inhibition in test [1] was -24.6%; in test [2] it was 8.75%; in test [3], 9.9%; in test [4], 7.65%; in test [5] it was -2.1%; in test [6] it was 12.7%.
Take `CCCCCCCCCc1cc[n+](C2=C([O-])C3=C(C(=O)C2=O)C2c4ccccc4C3c3ccccc32)cc1`: the growth inhibition in test [1] was 43.8%; in test [2], 50.6%; in test [3], 80.5% (active); in test [4] it was 46%; in test [5], 53.9%; in test [6], 60.3%.
As for `CCN(CC)Cc1ccccc1CO`, the growth inhibition in test [1] is 3.05%; in test [2], 6.15%; in test [3], 2.2%; in test [4], 9.75%; in test [5], 9.6%; in test [6] it was 0.5%.
Regarding `CSC(SC)=C(C(=O)c1ccc(Cl)cc1)n1c(=O)sc2cc(Br)ccc21`, the growth inhibition in test [1] is -19%; in test [2] it was 2.45%; in test [3], 6.25%; in test [4] it was 0.25%; in test [5] it was 12.8%; in test [6], -20.4%.
With `C#CCNC(=O)NCCCl`, the growth inhibition in test [1] is 18.9%; in test [2], -3.45%; in test [3], -0.3%; in test [4], -34.1%; in test [5] it was 27.9%; in test [6], 2.65%.
In the case of `COC(CCCl)c1ccccc1` (stereo unspecified), the growth inhibition in test [1] was 1.2%; in test [2], -21.2%; in test [3] it was -9.8%; in test [4], 8.25%; in test [5], -12.7%; in test [6] it was 6.9%.
As to `O=C(O)c1cc(=O)c2cc(Cc3ccccc3)ccc2[nH]1`, the growth inhibition is 4.7% in test [1]; 6.5% in test [2]; 10.4% in test [3]; 9.8% in test [4]; 11.1% in test [5]; 12.8% in test [6].
As for `CC(C)/C(Cl)=N/OC(=O)Nc1ccc(Br)cc1`, the growth inhibition in test [1] is 34.6%; in test [2] it was 47.5%; in test [3], 90.5% (active); in test [4], 24.1%; in test [5], 69.3%; in test [6] it was 81.8% (active).
With `C=CCc1ccc(OC(=O)Nc2ccccc2)c(OC)c1`, the growth inhibition in test [1] is 55.9%; in test [2], 25.2%; in test [3], 31.4%; in test [4] it was 13.9%; in test [5], 33.5%; in test [6] it was 23.4%.
Turning to `Cc1[nH]c2ccccc2c1C1=CC(=O)N(c2ccccc2)C1=O`, the growth inhibition is -24.1% in test [1]; -23.6% in test [2]; 9.3% in test [3]; 21.4% in test [4]; -4.7% in test [5]; -7.9% in test [6].
For `CCC(c1ccc(O)cc1)c1cc2c(cc1OCCO)OCO2` (stereo unspecified), the growth inhibition in test [1] was -15.7%; in test [2], -9.25%; in test [3], -5.7%; in test [4] it was -11.2%; in test [5], -7.9%; in test [6] it was -5.3%.
With `CCc1[nH]nc(-c2n[nH]c(CC)c2C)c1C`, the growth inhibition in test [1] was -66.8%; in test [2], -24.9%; in test [3], -20.1%; in test [4], -26.4%; in test [5] it was -13.7%; in test [6], -9.3%.
In the case of `O=C(C[n+]1ccccc1)NNC(=O)/C(=C/c1ccc2c(c1)OCO2)NC(=O)c1ccccc1`, the growth inhibition in test [1] is -5.95%; in test [2], 3.4%; in test [3], -13.7%; in test [4], 21.3%; in test [5], -3.95%; in test [6], 10.1%.
Regarding `CCn1c2ccccc2c2cc(N=Nc3cc(N)ccc3N(C)C)ccc21`, the growth inhibition is -3.35% in test [1]; -7.85% in test [2]; -9.1% in test [3]; -22.3% in test [4]; -5.05% in test [5]; -4.6% in test [6].
As to `C=CCn1c(C23CC4CC(CC(C4)C2)C3)n[nH]c1=S`, the growth inhibition in test [1] was 27.6%; in test [2], 37.7%; in test [3] it was -8.45%; in test [4], 19.2%; in test [5], 3.55%; in test [6] it was -26.3%.
As for `c1ccc2cc(CNCCCCNCCCNCc3ccc4ccccc4c3)ccc2c1`, the growth inhibition in test [1] was 63.8%; in test [2], 38.6%; in test [3], 62.3%; in test [4] it was 46.2%; in test [5], 85% (active); in test [6], 76.3% (active).
For the molecule `N/N=C(\C(=O)Nc1ccc(Cl)cc1Cl)C(c1cnc2ccccc2n1)[N+](=O)[O-]` (stereo unspecified), the growth inhibition was 12.5% in test [1]; -21.9% in test [2]; -3.6% in test [3]; -20.6% in test [4]; -9.45% in test [5]; 0.45% in test [6].
Regarding `O=C(O)C(=O)/C=C(\O)c1ccc(Br)cc1`, the growth inhibition in test [1] was 32.3%; in test [2] it was 11.8%; in test [3], 3.7%; in test [4], -12.1%; in test [5], 36.4%; in test [6], 30.1%.
Consider `C1CCC(C2CCC(C3CCCCC3)CC2)CC1` (stereo unspecified), for which the growth inhibition is -14.1% in test [1]; -8.75% in test [2]; -9.55% in test [3]; -45.6% in test [4]; 6.35% in test [5]; 6.15% in test [6].
Regarding `CCOC(=O)C(C(=O)/C=C\c1ccccc1)(C(c1ccccc1)c1ccccc1)C(c1ccccc1)c1ccccc1`, the growth inhibition is -9.7% in test [1]; 14.7% in test [2]; 5% in test [3]; -38.5% in test [4]; 2.9% in test [5]; 2.1% in test [6].
Take `Nc1nc2c(nnn2-c2ccc(Cl)cc2)c(=O)[nH]1`: the growth inhibition was -4.3% in test [1]; -4.15% in test [2]; -5.85% in test [3]; -25.1% in test [4]; -0.5% in test [5]; -6.25% in test [6].
`O=C(O)CNC(=O)OCc1ccccc1`: the growth inhibition in test [1] is -35.9%; in test [2], -16.4%; in test [3], -35.5%; in test [4] it was -45.8%; in test [5] it was 1.55%; in test [6], -19.4%.
`COc1cc(-c2c(C)c(C)nc(OC)c2C#N)cc(OC)c1OC`: the growth inhibition is -1.05% in test [1]; -13.9% in test [2]; -24% in test [3]; -19.1% in test [4]; -15.2% in test [5]; -17.9% in test [6].
For the molecule `N/C(=N\Cl)C(Cl)(Cl)Cl`, the growth inhibition is -17.9% in test [1]; -16.5% in test [2]; 6.25% in test [3]; -26.6% in test [4]; 2.1% in test [5]; -21.4% in test [6].
Turning to `CN(C)C(=O)Sc1nnc(C(C)(C)C)o1`, the growth inhibition was -4.35% in test [1]; -5.9% in test [2]; -7.3% in test [3]; -23.4% in test [4]; 1.7% in test [5]; 4.2% in test [6].
As for `CC(=O)Nc1ccc(S(=O)(=O)CO)cc1`, the growth inhibition was 19.4% in test [1]; 16.9% in test [2]; 19.6% in test [3]; 6.55% in test [4]; -0.3% in test [5]; 16.8% in test [6].
As to `Clc1ccc(-c2ncc(-c3ccccc3)o2)c(Cl)c1`, the growth inhibition in test [1] was 9.35%; in test [2], -3.4%; in test [3], 5.65%; in test [4], -39.9%; in test [5] it was 9.2%; in test [6], 23.2%.
On to `O=C(CCCN1CC=C(n2c(=O)[nH]c3ccccc32)CC1)c1cccs1`, for which the growth inhibition was 50.6% in test [1]; 29.2% in test [2]; 32.4% in test [3]; 19.9% in test [4]; 33.1% in test [5]; 42.8% in test [6].
Turning to `CCN(CC)CC1CCCCN1CC(=O)N1c2ccccc2NC(=O)c2ccccc21` (stereo unspecified), the growth inhibition in test [1] is -6.85%; in test [2], -3.25%; in test [3], 5.25%; in test [4], -6.1%; in test [5] it was -1.9%; in test [6] it was 5.95%.
Regarding `OCCCNCc1ccccc1`, the growth inhibition in test [1] was -36.8%; in test [2] it was -23.4%; in test [3] it was -20.1%; in test [4], -32.4%; in test [5], -32.9%; in test [6], -21.1%.
Take `CCC(Nc1ncnc2nc[nH]c12)C(=O)O` (stereo unspecified): the growth inhibition in test [1] is -7.5%; in test [2], -14.2%; in test [3], -17.4%; in test [4] it was -20.4%; in test [5], -23.6%; in test [6], 14%.
In the case of `Oc1ccc(C2CCCC2)cc1`, the growth inhibition in test [1] was -9.15%; in test [2], -30.1%; in test [3], -22.1%; in test [4] it was -14.7%; in test [5], -12.7%; in test [6], -17.4%.
On to `CC[n+]1cc([N+](=O)[O-])ccc1Cl`, for which the growth inhibition in test [1] is 17.5%; in test [2], 14.5%; in test [3], 13.6%; in test [4], 15.9%; in test [5], 12.4%; in test [6], 20.2%.
Turning to `CCCNc1ncnc2[nH]ncc12`, the growth inhibition in test [1] was -44.1%; in test [2], -25.9%; in test [3] it was -39.9%; in test [4], -23%; in test [5], -42.2%; in test [6], -32%.
